# Measurements reported in PMC7862700, “An all-to-all approach to the identification of sequence-specific readers for epigenetic DNA modifications on cytosine”.
# Key:
# Assay in all cases: DAPPL (digital affinity profiling via proximity ligation, sequencing); 10 mM Tris-HCl pH 7.5, 50 mM NaCl, 1 mM DTT, 4% glycerol, room temperature, 30 min; GST-TFs on glutathione beads, 16-mer random dsDNA library, 0.1% formaldehyde crosslink after washing; high values mean tight binding
# ELK1 = target: T1, ELK1 (Homo sapiens, UniProt P19419 1-428); conditions: protein: recombinant; tags: N-terminal GST; dsDNA, one strand shown
# T1 sequence: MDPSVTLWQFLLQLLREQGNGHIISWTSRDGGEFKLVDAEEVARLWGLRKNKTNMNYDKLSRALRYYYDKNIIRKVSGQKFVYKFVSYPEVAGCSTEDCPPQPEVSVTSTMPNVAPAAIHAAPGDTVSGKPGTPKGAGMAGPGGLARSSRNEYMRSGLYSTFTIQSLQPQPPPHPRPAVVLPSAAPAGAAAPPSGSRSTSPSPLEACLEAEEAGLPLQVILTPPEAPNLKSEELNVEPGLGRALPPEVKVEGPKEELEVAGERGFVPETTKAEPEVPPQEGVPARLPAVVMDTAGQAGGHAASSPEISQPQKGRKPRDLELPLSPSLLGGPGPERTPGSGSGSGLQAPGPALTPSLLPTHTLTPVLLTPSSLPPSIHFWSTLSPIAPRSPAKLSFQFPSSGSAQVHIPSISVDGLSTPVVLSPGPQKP
# In short: (§1)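 Binding signal is each hexamer's read frequency for a factor divided by its frequency in the tag-only sample. The factors were GST-fused human transcription factors from yeast, captured on glutathione beads, DNA-barcoded and pooled with that sample. Pools were incubated with 200 nmole of a random double-stranded 16-mer DNA library in Tris/NaCl/DTT/glycerol buffer at room temperature for 30 min, then washed, crosslinked with 0.1% formaldehyde, proximity-ligated with BsaI/T4 ligase (1 h, 37 °C), PCR-amplified and sequenced on an Illumina NextSeq500.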
# ELF1 = ELF1 (Homo sapiens, UniProt P32519 1-619); conditions: protein: recombinant; tags: N-terminal GST; dsDNA, one strand shown
# In short: as §1
# SPI1 = SPI1 (Homo sapiens, UniProt P17947 1-270); conditions: protein: recombinant; tags: N-terminal GST; dsDNA, one strand shown
# In short: as §1
# SPIB = SPIB (Homo sapiens, UniProt Q01892 1-262); conditions: protein: recombinant; tags: N-terminal GST; dsDNA, one strand shown
# In short: as §1
# HSF1 = HSF1 (Homo sapiens, UniProt Q00613 1-529); conditions: protein: recombinant; tags: N-terminal GST; chain copies: 3; dsDNA, one strand shown
# In short: as §1
# SPIC = target: T2, SPIC (Homo sapiens, UniProt Q8N5J4 1-248); conditions: protein: recombinant; tags: N-terminal GST; dsDNA, one strand shown
# T2 sequence: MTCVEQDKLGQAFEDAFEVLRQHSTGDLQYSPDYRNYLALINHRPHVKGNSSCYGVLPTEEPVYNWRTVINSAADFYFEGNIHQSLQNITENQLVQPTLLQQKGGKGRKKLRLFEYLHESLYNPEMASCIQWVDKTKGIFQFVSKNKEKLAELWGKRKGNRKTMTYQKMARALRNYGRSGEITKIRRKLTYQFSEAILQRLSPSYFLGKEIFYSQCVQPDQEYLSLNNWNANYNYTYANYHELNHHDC
# In short: as §1
# ELK4 = target: T3, ELK4 (Homo sapiens, UniProt P28324-2 1-405); conditions: protein: recombinant; tags: N-terminal GST; dsDNA, one strand shown
# T3 sequence: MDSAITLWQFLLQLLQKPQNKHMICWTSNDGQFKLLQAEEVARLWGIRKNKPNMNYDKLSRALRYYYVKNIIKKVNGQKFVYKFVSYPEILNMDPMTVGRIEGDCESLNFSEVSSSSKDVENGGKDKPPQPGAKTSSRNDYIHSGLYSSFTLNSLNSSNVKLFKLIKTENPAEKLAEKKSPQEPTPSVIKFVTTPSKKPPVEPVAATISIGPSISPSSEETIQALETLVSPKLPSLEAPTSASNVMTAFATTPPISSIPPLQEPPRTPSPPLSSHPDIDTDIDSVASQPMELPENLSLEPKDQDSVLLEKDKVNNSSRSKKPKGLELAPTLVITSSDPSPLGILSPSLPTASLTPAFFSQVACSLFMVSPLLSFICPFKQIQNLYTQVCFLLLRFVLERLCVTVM
# In short: as §1
# ELF3 = target: T4, ELF3 (Homo sapiens, UniProt P78545 1-371); conditions: protein: recombinant; tags: N-terminal GST; dsDNA, one strand shown
# T4 sequence: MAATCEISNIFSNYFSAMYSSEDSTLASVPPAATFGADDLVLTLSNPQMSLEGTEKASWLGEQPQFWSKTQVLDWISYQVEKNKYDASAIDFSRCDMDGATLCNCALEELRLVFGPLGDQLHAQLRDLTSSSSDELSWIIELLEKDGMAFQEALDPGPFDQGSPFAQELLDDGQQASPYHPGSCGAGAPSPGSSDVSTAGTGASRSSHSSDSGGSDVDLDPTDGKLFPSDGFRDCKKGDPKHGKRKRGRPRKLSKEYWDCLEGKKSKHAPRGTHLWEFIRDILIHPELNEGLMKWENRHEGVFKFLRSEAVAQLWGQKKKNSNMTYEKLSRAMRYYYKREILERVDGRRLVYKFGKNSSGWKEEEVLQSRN
# In short: as §1
# ETV1 = ETV1 (Homo sapiens, UniProt P50549 1-477); conditions: protein: recombinant; tags: N-terminal GST; dsDNA, one strand shown
# In short: as §1
# ERF = target: T5, ERF (Homo sapiens, UniProt P50548 1-548); conditions: protein: recombinant; tags: N-terminal GST; dsDNA, one strand shown
# T5 sequence: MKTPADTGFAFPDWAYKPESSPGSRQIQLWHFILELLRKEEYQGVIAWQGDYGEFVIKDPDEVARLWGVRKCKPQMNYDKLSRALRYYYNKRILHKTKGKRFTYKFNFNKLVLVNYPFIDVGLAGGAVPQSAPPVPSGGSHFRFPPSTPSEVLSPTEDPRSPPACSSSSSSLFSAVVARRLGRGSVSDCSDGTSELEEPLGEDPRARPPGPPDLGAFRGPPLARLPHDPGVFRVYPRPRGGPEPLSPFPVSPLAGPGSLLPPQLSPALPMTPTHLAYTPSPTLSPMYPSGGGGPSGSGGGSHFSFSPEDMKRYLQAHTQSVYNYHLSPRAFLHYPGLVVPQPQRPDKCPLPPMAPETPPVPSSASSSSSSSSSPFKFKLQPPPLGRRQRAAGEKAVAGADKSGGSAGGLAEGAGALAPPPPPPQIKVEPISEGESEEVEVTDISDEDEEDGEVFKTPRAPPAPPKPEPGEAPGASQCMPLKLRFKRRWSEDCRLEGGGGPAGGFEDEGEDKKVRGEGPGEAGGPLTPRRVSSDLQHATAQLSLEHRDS
# In short: as §1
# ETS2 = target: T6, ETS2 (Homo sapiens, UniProt P15036 1-469); conditions: protein: recombinant; tags: N-terminal GST; dsDNA, one strand shown
# T6 sequence: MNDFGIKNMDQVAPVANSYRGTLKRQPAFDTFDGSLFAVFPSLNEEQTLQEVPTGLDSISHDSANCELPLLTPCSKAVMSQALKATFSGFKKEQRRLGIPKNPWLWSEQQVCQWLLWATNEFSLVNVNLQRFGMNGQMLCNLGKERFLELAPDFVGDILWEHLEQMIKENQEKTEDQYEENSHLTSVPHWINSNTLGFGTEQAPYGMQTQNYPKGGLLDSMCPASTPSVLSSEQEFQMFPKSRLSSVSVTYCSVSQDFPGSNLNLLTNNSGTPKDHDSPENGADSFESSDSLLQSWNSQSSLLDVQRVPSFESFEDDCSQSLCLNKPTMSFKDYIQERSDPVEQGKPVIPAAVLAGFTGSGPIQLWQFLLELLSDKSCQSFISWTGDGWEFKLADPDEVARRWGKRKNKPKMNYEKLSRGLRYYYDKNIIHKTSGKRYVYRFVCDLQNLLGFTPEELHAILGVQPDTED
# In short: as §1
# ETV3 = target: T7, ETV3 (Homo sapiens, UniProt P41162-2 1-143); conditions: protein: recombinant; tags: N-terminal GST; dsDNA, one strand shown
# T7 sequence: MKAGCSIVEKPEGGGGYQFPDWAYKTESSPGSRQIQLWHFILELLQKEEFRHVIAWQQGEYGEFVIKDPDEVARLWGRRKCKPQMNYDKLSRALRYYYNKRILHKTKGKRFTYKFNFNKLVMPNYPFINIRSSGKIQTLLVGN
# In short: as §1
# HSF1, sequence (Q00613 whole entry): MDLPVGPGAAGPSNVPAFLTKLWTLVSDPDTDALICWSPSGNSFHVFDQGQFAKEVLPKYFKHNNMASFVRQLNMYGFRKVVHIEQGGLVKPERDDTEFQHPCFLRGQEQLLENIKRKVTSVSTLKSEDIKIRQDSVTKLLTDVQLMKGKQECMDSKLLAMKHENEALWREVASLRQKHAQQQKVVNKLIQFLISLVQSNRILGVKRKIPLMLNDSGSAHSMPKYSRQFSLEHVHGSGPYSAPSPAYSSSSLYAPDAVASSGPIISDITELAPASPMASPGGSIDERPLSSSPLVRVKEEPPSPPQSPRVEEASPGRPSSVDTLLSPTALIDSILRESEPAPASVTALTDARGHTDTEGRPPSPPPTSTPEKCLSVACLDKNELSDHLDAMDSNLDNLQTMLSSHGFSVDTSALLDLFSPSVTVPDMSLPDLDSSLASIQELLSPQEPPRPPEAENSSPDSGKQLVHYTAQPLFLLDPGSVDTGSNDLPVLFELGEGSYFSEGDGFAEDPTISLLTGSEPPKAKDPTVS
# ELF1, sequence (P32519 whole entry): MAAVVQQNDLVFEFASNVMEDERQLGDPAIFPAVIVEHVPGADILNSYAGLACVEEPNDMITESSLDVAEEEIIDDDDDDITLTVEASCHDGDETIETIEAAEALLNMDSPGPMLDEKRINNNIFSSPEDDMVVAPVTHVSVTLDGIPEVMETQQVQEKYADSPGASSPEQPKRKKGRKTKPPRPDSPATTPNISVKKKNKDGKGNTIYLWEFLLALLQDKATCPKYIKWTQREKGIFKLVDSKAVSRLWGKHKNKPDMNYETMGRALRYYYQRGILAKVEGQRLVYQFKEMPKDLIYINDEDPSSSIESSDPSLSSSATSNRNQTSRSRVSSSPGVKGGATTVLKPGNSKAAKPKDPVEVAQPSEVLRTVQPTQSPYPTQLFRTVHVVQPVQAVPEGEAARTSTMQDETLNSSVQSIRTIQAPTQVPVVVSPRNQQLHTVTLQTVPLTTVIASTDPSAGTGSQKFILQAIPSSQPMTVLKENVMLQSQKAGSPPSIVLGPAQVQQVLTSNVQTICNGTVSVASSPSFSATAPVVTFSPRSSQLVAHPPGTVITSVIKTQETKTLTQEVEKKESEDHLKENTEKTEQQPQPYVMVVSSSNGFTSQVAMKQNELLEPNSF
# SPIB, sequence (Q01892 whole entry): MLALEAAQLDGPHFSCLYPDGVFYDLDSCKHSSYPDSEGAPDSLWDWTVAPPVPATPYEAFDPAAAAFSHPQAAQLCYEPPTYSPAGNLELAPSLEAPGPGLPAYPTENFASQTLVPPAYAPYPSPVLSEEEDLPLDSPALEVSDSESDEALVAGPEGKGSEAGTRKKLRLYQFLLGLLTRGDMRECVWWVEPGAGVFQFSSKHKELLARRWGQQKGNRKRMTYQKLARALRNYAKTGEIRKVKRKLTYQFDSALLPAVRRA
# ETV1, sequence (P50549 whole entry): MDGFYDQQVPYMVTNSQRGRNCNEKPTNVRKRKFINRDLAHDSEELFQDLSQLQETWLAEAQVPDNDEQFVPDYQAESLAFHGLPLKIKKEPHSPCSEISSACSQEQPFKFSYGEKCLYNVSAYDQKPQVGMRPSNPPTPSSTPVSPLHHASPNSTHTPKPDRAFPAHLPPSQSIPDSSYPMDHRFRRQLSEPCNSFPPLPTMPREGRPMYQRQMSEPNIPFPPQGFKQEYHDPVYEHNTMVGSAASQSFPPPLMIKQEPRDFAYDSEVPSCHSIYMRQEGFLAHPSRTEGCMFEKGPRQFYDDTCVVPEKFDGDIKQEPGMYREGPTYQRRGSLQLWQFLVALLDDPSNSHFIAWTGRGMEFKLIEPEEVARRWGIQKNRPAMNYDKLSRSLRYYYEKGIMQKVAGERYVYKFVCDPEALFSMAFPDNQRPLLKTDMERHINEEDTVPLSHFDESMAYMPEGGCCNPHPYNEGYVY
sequence,measurement,setting,value
CCCTAG,binding signal,ELK1,"1.04 fold enrichment (6-mer frequency, TF over GST control)"
same,binding signal,ELF1,"1.06 fold enrichment (6-mer frequency, TF over GST control)"
same,binding signal,SPI1,"1 fold enrichment (6-mer frequency, TF over GST control)"
same,binding signal,SPIB,"1.05 fold enrichment (6-mer frequency, TF over GST control)"
same,binding signal,HSF1,"1.15 fold enrichment (6-mer frequency, TF over GST control)"
same,binding signal,SPIC,"1.18 fold enrichment (6-mer frequency, TF over GST control)"
same,binding signal,ELK4,"1.01 fold enrichment (6-mer frequency, TF over GST control)"
same,binding signal,ELF3,"1.13 fold enrichment (6-mer frequency, TF over GST control)"
same,binding signal,ETV1,"1.01 fold enrichment (6-mer frequency, TF over GST control)"
same,binding signal,ERF,"1.04 fold enrichment (6-mer frequency, TF over GST control)"
same,binding signal,ETS2,"1.03 fold enrichment (6-mer frequency, TF over GST control)"
same,binding signal,ETV3,"1.04 fold enrichment (6-mer frequency, TF over GST control)"
GCAGAA,binding signal,HSF1,"1.15 fold enrichment (6-mer frequency, TF over GST control)"
same,binding signal,SPIC,"1.03 fold enrichment (6-mer frequency, TF over GST control)"
GAGAAG,binding signal,HSF1,"1.22 fold enrichment (6-mer frequency, TF over GST control)"
